{"source": "the supplement of paper PMC9694430", "note": "Several values for one entry are separate records, joined by “and”; a condition that tells them apart may be missing. Equal values may be shown once."}
{"test_system": "LOC_OS01G01410-cb001", "test": "thermal shift delta Tm vs DMSO control; higher = stronger stabilization (binding)", "details": "12.5 µM; protein concentration 2 µM", "in_short": "(§1)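 Purified, E. coli-expressed rice kinase domain constructs were tested by differential scanning fluorimetry in 96-well plates: 19.5 μl of 2 μM kinase in 100 mM potassium phosphate pH 7.5, 150 mM NaCl, 10% glycerol, 5 × SYPRO Orange, plus compound in DMSO. Fluorescence was read from 25°C to 95°C at 0.05°C/s. Melting temperatures came from Boltzmann fits, and the shift is the triplicate mean relative to protein with DMSO alone.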"}
{"smiles": "COc1cc(N2CCN(C)CC2)ccc1Nc1nccc(-c2cn(C)c3cnccc23)n1", "thermal shift delta Tm": "1.86 °C"}
{"smiles": "CN1CCN(c2nc(C3=C(c4c[nH]c5ccccc45)C(=O)NC3=O)c3ccccc3n2)CC1", "note": "[Sotrastaurin]", "thermal shift delta Tm": "0.84 °C"}
{"smiles": "CCN(CC)CCCC(C)Nc1nc(C)cc(Nc2ccc3nc(C)cc(N)c3c2)n1", "note": "(stereo unspecified)", "thermal shift delta Tm": "1.12 °C"}
{"smiles": "CN(C)C[C@@H]1CCn2cc(c3ccccc32)C2=C(C(=O)NC2=O)c2cn(c3ccccc23)CCO1", "thermal shift delta Tm": "1.3 °C"}
{"smiles": "CCn1c2ccccc2c2cc(Nc3ccnc(NCCCN4CCOCC4)n3)ccc21", "thermal shift delta Tm": "-0.05 °C"}
{"smiles": "O=C1NCCc2[nH]c(-c3ccncc3)cc21", "thermal shift delta Tm": "0.69 °C"}
{"smiles": "Oc1cc(O)cc(/C=C/c2ccc(O)c(O)c2)c1", "note": "[Piceatannol]", "thermal shift delta Tm": "1.39 °C"}
{"smiles": "CC(C)(C#N)c1ccc(N2C(=O)OCc3cnc4ccc(-c5cnc6ccccc6c5)cc4c32)cc1", "thermal shift delta Tm": "0.56 °C"}
{"smiles": "N#CCNC(=O)c1ccc(-c2ccnc(Nc3ccc(N4CCOCC4)cc3)n2)cc1", "note": "[Momelotinib (CYT387)]", "thermal shift delta Tm": "2.55 °C"}
{"smiles": "Cc1cc(C(=O)Nc2nc3cccc(Cl)c3n2[C@@H]2CCCCN(C(=O)/C=C/CN(C)C)C2)ccn1", "note": "[Nazartinib (EGF816, NVS-816)]", "thermal shift delta Tm": "1.02 °C"}
{"smiles": "COc1cc(OC)cc(N(CCNC(C)C)c2ccc3ncc(-c4cnn(C)c4)nc3c2)c1", "thermal shift delta Tm": "0.55 °C"}
{"smiles": "O=C1c2ccc(Nc3ccc(F)cc3F)cc2CCc2ccc(OC[C@H](O)CO)cc21", "note": "[Skepinone-L]", "thermal shift delta Tm": "0.24 °C"}
{"smiles": "O=C1CCc2c(Oc3ccc4c(c3)[C@@H]3[C@H](O4)[C@H]3c3nc4cc(C(F)(F)F)ccc4[nH]3)ccnc2N1", "note": "[Lifirafenib (BGB-283)]", "thermal shift delta Tm": "1.01 °C"}
{"smiles": "N#C/C(=C(/N)Sc1ccc(N)cc1)c1ccccc1C(F)(F)F", "thermal shift delta Tm": "1.06 °C"}
{"smiles": "COc1ccc(CC(=O)Nc2nc3c(s2)CCc2ccccc2-3)cc1OC", "thermal shift delta Tm": "0.68 °C"}
{"smiles": "CCn1c(-c2nonc2N)nc2c(C#CC(C)(C)O)ncc(OC[C@H]3CCCNC3)c21", "thermal shift delta Tm": "1.38 °C"}
{"smiles": "Cn1cc(-c2ccc3nnc(Sc4ccc5ncccc5c4)n3n2)cn1", "thermal shift delta Tm": "0.49 °C"}
{"smiles": "CCc1nc(C(N)=O)c(Nc2ccc(N3CCC(N4CCN(C)CC4)CC3)c(OC)c2)nc1NC1CCOCC1", "note": "[Gilteritinib (ASP2215)]", "thermal shift delta Tm": "4.13 °C"}
{"smiles": "CC(C)(CCCCCC(O)CCCCCC(C)(C)C(=O)O)C(=O)O", "thermal shift delta Tm": "0.55 °C"}
{"smiles": "CCN1CCN(Cc2ccc(Nc3ncc(F)c(-c4cc(F)c5nc(C)n(C(C)C)c5c4)n3)nc2)CC1", "thermal shift delta Tm": "1.5 °C"}
{"smiles": "Cc1cnc(NC(=O)Nc2cc(Br)c(C)cc2OC[C@@H]2CNCCO2)cn1", "thermal shift delta Tm": "0.41 °C"}
{"smiles": "CCn1c(=O)c(-c2ccc(Cl)cc2Cl)cc2cnc(Nc3ccc(N4CCNCC4)c(F)c3)nc21", "thermal shift delta Tm": "5.82 °C"}
{"smiles": "C=CC(=O)Nc1cccc(Oc2nc(Nc3ccc(N4CCN(C)CC4)cc3OC)ncc2Cl)c1", "thermal shift delta Tm": "0.1 °C"}
{"smiles": "CCS(=O)(=O)Nc1ccc2c(c1)/C(=C(/Nc1ccc(CN3CCCCC3)cc1)c1ccccc1)C(=O)N2", "note": "[Hesperadin]", "thermal shift delta Tm": "1.67 °C"}
{"smiles": "COCCOc1cnc2ccn([C@H](C)c3nnc4c(F)cc(-c5cnn(C)c5)cn34)c(=O)c2c1", "thermal shift delta Tm": "0.44 °C"}
{"smiles": "COc1ccc(-c2cc3c(C)nc(N)nc3n([C@H]3CC[C@H](OCCO)CC3)c2=O)cn1", "thermal shift delta Tm": "0.74 °C"}
{"smiles": "CS(=O)(=O)c1ccc(-c2cnc(N)c(C(=O)Nc3ccccc3)n2)cc1", "thermal shift delta Tm": "1.64 °C"}
{"smiles": "C=CC(=O)Nc1ccc(CN2C(=O)N(c3cc(OC)cc(OC)c3)Cc3cnc(Nc4ccc(N5CCN(C)CC5)cc4)nc32)cc1", "thermal shift delta Tm": "1.43 °C"}
{"smiles": "c1ccc(-c2[nH]ncc2-c2ccnc3ccccc23)nc1", "thermal shift delta Tm": "0.44 °C"}
{"smiles": "COc1ccc(Cl)c(Nc2nc3ccccc3nc2NS(=O)(=O)c2cccc(NC(=O)C(C)(C)N)c2)c1", "note": "[Pilaralisib (XL147)]", "thermal shift delta Tm": "1.63 °C"}
{"smiles": "CN1CCN(CCOc2cc(OC3CCOCC3)c3c(Nc4c(Cl)ccc5c4OCO5)ncnc3c2)CC1", "note": "[Saracatinib (AZD0530)]", "thermal shift delta Tm": "0.88 °C"}
{"smiles": "COc1cc2nccc(Oc3ccc(NC(=O)C4(C(=O)Nc5ccc(F)cc5)CC4)cc3)c2cc1OC", "note": "[Cabozantinib malate (XL184)]", "thermal shift delta Tm": "0.01 °C"}
{"smiles": "Cc1cc(C)c(/C=C2\\C(=O)Nc3ccccc32)[nH]1", "note": "[Semaxanib (SU5416)]", "thermal shift delta Tm": "2.4 °C"}
{"smiles": "NC(=O)c1ncn([C@@H]2O[C@H](CO)[C@@H](O)[C@H]2O)c1N", "note": "[AICAR (Acadesine)]", "thermal shift delta Tm": "0.45 °C"}
{"smiles": "CN(c1ncccc1CNc1nc(Nc2ccc3c(c2)CC(=O)N3)ncc1C(F)(F)F)S(C)(=O)=O", "thermal shift delta Tm": "1.79 °C and 2.31 °C"}
{"smiles": "O=c1cc(N2CCOCC2)oc2c1ccc1ccccc12", "thermal shift delta Tm": "-0.07 °C"}
{"smiles": "CCn1c(-c2nonc2N)nc2cnc(Oc3cccc(NC(=O)c4ccc(OCCN5CCOCC5)cc4)c3)cc21", "thermal shift delta Tm": "0.15 °C"}
{"smiles": "OC1CCC(Oc2cccc3cnc(Nc4ccc5nc[nH]c5c4)nc23)CC1", "note": "(stereo unspecified)", "thermal shift delta Tm": "5.55 °C"}
{"test_system": "LOC_OS01G02750-cb003", "test": "thermal shift delta Tm vs DMSO control; higher = stronger stabilization (binding)", "details": "12.5 µM; protein concentration 2 µM", "in_short": "as §1"}
{"smiles": "COc1cc(N2CCN(C)CC2)ccc1Nc1nccc(-c2cn(C)c3cnccc23)n1", "thermal shift delta Tm": "0.45 °C"}
{"smiles": "CN1CCN(c2nc(C3=C(c4c[nH]c5ccccc45)C(=O)NC3=O)c3ccccc3n2)CC1", "note": "[Sotrastaurin]", "thermal shift delta Tm": "3.23 °C"}
{"smiles": "CCN(CC)CCCC(C)Nc1nc(C)cc(Nc2ccc3nc(C)cc(N)c3c2)n1", "note": "(stereo unspecified)", "thermal shift delta Tm": "1.02 °C"}
{"smiles": "CN(C)C[C@@H]1CCn2cc(c3ccccc32)C2=C(C(=O)NC2=O)c2cn(c3ccccc23)CCO1", "thermal shift delta Tm": "0.71 °C"}
{"smiles": "CCn1c2ccccc2c2cc(Nc3ccnc(NCCCN4CCOCC4)n3)ccc21", "thermal shift delta Tm": "-0.06 °C"}
{"smiles": "O=C1NCCc2[nH]c(-c3ccncc3)cc21", "thermal shift delta Tm": "-0.36 °C"}
{"smiles": "Oc1cc(O)cc(/C=C/c2ccc(O)c(O)c2)c1", "note": "[Piceatannol]", "thermal shift delta Tm": "1.52 °C"}
{"smiles": "CC(C)(C#N)c1ccc(N2C(=O)OCc3cnc4ccc(-c5cnc6ccccc6c5)cc4c32)cc1", "thermal shift delta Tm": "1.19 °C"}
{"smiles": "N#CCNC(=O)c1ccc(-c2ccnc(Nc3ccc(N4CCOCC4)cc3)n2)cc1", "note": "[Momelotinib (CYT387)]", "thermal shift delta Tm": "0.08 °C"}
{"smiles": "Cc1cc(C(=O)Nc2nc3cccc(Cl)c3n2[C@@H]2CCCCN(C(=O)/C=C/CN(C)C)C2)ccn1", "note": "[Nazartinib (EGF816, NVS-816)]", "thermal shift delta Tm": "1.36 °C"}
{"smiles": "COc1cc(OC)cc(N(CCNC(C)C)c2ccc3ncc(-c4cnn(C)c4)nc3c2)c1", "thermal shift delta Tm": "1.27 °C"}
{"smiles": "O=C1c2ccc(Nc3ccc(F)cc3F)cc2CCc2ccc(OC[C@H](O)CO)cc21", "note": "[Skepinone-L]", "thermal shift delta Tm": "1.29 °C"}
{"smiles": "O=C1CCc2c(Oc3ccc4c(c3)[C@@H]3[C@H](O4)[C@H]3c3nc4cc(C(F)(F)F)ccc4[nH]3)ccnc2N1", "note": "[Lifirafenib (BGB-283)]", "thermal shift delta Tm": "3.41 °C"}
{"smiles": "N#C/C(=C(/N)Sc1ccc(N)cc1)c1ccccc1C(F)(F)F", "thermal shift delta Tm": "-0.14 °C"}
{"smiles": "COc1ccc(CC(=O)Nc2nc3c(s2)CCc2ccccc2-3)cc1OC", "thermal shift delta Tm": "1.06 °C"}
{"smiles": "CCn1c(-c2nonc2N)nc2c(C#CC(C)(C)O)ncc(OC[C@H]3CCCNC3)c21", "thermal shift delta Tm": "0.87 °C"}
{"smiles": "Cn1cc(-c2ccc3nnc(Sc4ccc5ncccc5c4)n3n2)cn1", "thermal shift delta Tm": "0.09 °C"}
{"smiles": "CCc1nc(C(N)=O)c(Nc2ccc(N3CCC(N4CCN(C)CC4)CC3)c(OC)c2)nc1NC1CCOCC1", "note": "[Gilteritinib (ASP2215)]", "thermal shift delta Tm": "2.42 °C"}
{"smiles": "CC(C)(CCCCCC(O)CCCCCC(C)(C)C(=O)O)C(=O)O", "thermal shift delta Tm": "0.54 °C"}
{"smiles": "CCN1CCN(Cc2ccc(Nc3ncc(F)c(-c4cc(F)c5nc(C)n(C(C)C)c5c4)n3)nc2)CC1", "thermal shift delta Tm": "2.83 °C"}
{"smiles": "Cc1cnc(NC(=O)Nc2cc(Br)c(C)cc2OC[C@@H]2CNCCO2)cn1", "thermal shift delta Tm": "0.39 °C"}
{"smiles": "CCn1c(=O)c(-c2ccc(Cl)cc2Cl)cc2cnc(Nc3ccc(N4CCNCC4)c(F)c3)nc21", "thermal shift delta Tm": "1.71 °C"}
{"smiles": "C=CC(=O)Nc1cccc(Oc2nc(Nc3ccc(N4CCN(C)CC4)cc3OC)ncc2Cl)c1", "thermal shift delta Tm": "-0.5 °C"}
{"smiles": "CCS(=O)(=O)Nc1ccc2c(c1)/C(=C(/Nc1ccc(CN3CCCCC3)cc1)c1ccccc1)C(=O)N2", "note": "[Hesperadin]", "thermal shift delta Tm": "4.74 °C"}
{"smiles": "COCCOc1cnc2ccn([C@H](C)c3nnc4c(F)cc(-c5cnn(C)c5)cn34)c(=O)c2c1", "thermal shift delta Tm": "0.28 °C"}
{"smiles": "COc1ccc(-c2cc3c(C)nc(N)nc3n([C@H]3CC[C@H](OCCO)CC3)c2=O)cn1", "thermal shift delta Tm": "0.7 °C"}
{"smiles": "CS(=O)(=O)c1ccc(-c2cnc(N)c(C(=O)Nc3ccccc3)n2)cc1", "thermal shift delta Tm": "0.51 °C"}
{"smiles": "C=CC(=O)Nc1ccc(CN2C(=O)N(c3cc(OC)cc(OC)c3)Cc3cnc(Nc4ccc(N5CCN(C)CC5)cc4)nc32)cc1", "thermal shift delta Tm": "1.19 °C"}
{"smiles": "c1ccc(-c2[nH]ncc2-c2ccnc3ccccc23)nc1", "thermal shift delta Tm": "0.87 °C"}
{"smiles": "COc1ccc(Cl)c(Nc2nc3ccccc3nc2NS(=O)(=O)c2cccc(NC(=O)C(C)(C)N)c2)c1", "note": "[Pilaralisib (XL147)]", "thermal shift delta Tm": "2.16 °C"}
{"smiles": "CN1CCN(CCOc2cc(OC3CCOCC3)c3c(Nc4c(Cl)ccc5c4OCO5)ncnc3c2)CC1", "note": "[Saracatinib (AZD0530)]", "thermal shift delta Tm": "0.03 °C"}
{"smiles": "COc1cc2nccc(Oc3ccc(NC(=O)C4(C(=O)Nc5ccc(F)cc5)CC4)cc3)c2cc1OC", "note": "[Cabozantinib malate (XL184)]", "thermal shift delta Tm": "0.45 °C"}
{"smiles": "Cc1cc(C)c(/C=C2\\C(=O)Nc3ccccc32)[nH]1", "note": "[Semaxanib (SU5416)]", "thermal shift delta Tm": "1.81 °C"}
{"smiles": "NC(=O)c1ncn([C@@H]2O[C@H](CO)[C@@H](O)[C@H]2O)c1N", "note": "[AICAR (Acadesine)]", "thermal shift delta Tm": "1.18 °C"}
{"smiles": "CN(c1ncccc1CNc1nc(Nc2ccc3c(c2)CC(=O)N3)ncc1C(F)(F)F)S(C)(=O)=O", "thermal shift delta Tm": "3.54 °C and 4.36 °C"}
{"smiles": "O=c1cc(N2CCOCC2)oc2c1ccc1ccccc12", "thermal shift delta Tm": "2.24 °C"}
{"smiles": "CCn1c(-c2nonc2N)nc2cnc(Oc3cccc(NC(=O)c4ccc(OCCN5CCOCC5)cc4)c3)cc21", "thermal shift delta Tm": "1.24 °C"}
{"smiles": "OC1CCC(Oc2cccc3cnc(Nc4ccc5nc[nH]c5c4)nc23)CC1", "note": "(stereo unspecified)", "thermal shift delta Tm": "6.21 °C"}
